Compound activity (PubChem BioAssay)
Sampled rows, rich in hits. Any-hit rate of the full collection: about 7.4%.
FLuc inh-1: Firefly luciferase inhibition profiling of diverse chemical library using quantitative high-throughput screening; Luciferin 4-monooxygenase (Photinus pyralis), P08659; purified P. pyralis luciferase, luminescence, biochemical; Potency, µM (series often up to 115 µM), most hits filed as inhibitors; 76,000 tested, 2.5% active; also: % is scaled to controls: 0 for no effect and ±100 for the full control effect; nearly all actives have a fitted effect of over 65% in size
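Luminescence read by CCD imaging after purified firefly luciferase (10nM final) was added to substrate buffer holding 10uM D-luciferin and 10uM ATP, pH 7.5, pre-dosed with compound.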
SNCA expr inhib: Primary qHTS assay for inhibitors of alpha-synuclein gene (SNCA) expression; AID 1671194, 2021; 140,000 tested, 0.17% active; Potency, µM (titrated, usually from 57.2 µM), inactives show top-dose activity change, negative = inhibition, actives largely listed as inhibitors; HEK-293 SNCA-luciferase knock-in, luminescence, 24 h;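 also: plate controls were DMSO cells for no effect and cell-free wells for full effect; nearly all actives have a fitted effect of over 45% in size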
3T3 cytotox: Cytotoxic Profiling in NIH 3T3 Cell Line of Diverse Libraries Using Quantitative High-Throughput Screening; NIH 3T3 viability, CellTiter-Glo ATP luminescence, 48-72 h; Potency, µM (top dose mostly 96.7 µM), without a hit: at the highest dose activity change, negative = cytotoxicity, actives largely listed as inhibitors; 94,000 tested, 4.3% active; AID 1345082, 2018; also: % is scaled to controls: 0 for no effect and ±100 for the full control effect; nearly all actives have a fitted effect of over 55% in size
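Luminescent ATP readout (CellTiter-Glo, 10 min RT) after 48 or 72 hr compound exposure of NIH 3T3 cells seeded at 400 cells/well in 1536-well format; quantitative HTS.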
NPR1 antag: Natriuretic polypeptide receptor (hNpr1) antagonism - Primary qHTS; Atrial natriuretic peptide receptor 1 (Homo sapiens), P16066; HEK293 hNpr1 GloSensor cGMP, ANP-stimulated luminescence; Potency, µM (series often up to 46.3 µM), without a hit: at the highest dose activity change, negative = inhibition, actives largely listed as inhibitors; 76,000 tested, 1.6% active; calls by dose curve; also: % is scaled to controls: 0 for no effect and ±100 for the full control effect; nearly all actives have a fitted effect of over 60% in size
Target sequence (P16066 whole entry, looked up): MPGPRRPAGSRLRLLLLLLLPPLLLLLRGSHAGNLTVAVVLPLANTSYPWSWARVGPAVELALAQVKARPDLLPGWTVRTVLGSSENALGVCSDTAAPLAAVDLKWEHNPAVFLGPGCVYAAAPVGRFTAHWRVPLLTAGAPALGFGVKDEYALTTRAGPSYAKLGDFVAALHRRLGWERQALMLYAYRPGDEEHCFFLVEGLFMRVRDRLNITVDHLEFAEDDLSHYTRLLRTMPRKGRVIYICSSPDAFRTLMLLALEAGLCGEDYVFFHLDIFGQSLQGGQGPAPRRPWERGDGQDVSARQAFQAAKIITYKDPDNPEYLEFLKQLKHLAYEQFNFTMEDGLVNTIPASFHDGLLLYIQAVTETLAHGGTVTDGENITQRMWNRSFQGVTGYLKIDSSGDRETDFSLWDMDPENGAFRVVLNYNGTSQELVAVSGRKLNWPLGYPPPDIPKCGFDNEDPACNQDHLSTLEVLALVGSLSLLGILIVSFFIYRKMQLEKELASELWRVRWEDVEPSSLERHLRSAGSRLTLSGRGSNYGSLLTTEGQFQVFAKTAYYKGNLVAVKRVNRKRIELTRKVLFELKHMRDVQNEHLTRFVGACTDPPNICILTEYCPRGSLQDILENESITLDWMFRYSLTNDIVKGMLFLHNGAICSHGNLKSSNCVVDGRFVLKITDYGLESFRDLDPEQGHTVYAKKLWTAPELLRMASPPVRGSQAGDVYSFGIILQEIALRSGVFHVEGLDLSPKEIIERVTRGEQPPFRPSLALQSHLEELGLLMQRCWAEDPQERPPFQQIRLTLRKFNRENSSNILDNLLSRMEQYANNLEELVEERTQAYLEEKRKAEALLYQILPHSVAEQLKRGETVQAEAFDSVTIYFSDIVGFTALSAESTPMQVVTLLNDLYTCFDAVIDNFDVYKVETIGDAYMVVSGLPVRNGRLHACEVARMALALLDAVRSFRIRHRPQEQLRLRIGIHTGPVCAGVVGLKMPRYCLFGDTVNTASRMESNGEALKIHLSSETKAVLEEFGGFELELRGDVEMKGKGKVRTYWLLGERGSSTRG
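HEK293 cells stably expressing human Npr1 and cGMP GloSensor pGS-40F, loaded 2 h with 2% GloSensor reagent, given compound 30 min at room temperature. Luminescence read before and 20 min after 0.1 nM hNppA.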
HEK293 viab: GF-AFC viability counterscreen for inhibitors of alpha-synuclein gene (SNCA) expression; HEK-293-SNCA-luc viability, GF-AFC fluorescence, 24 h; Potency, µM (highest dose often 57.1 µM), for inactives: top-dose activity change, negative = cytotoxicity, usual class: cytotoxic; 150,000 tested, 0.12% active;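 also: 0% = DMSO-treated cells and -100% = medium-only wells without cells; nearly all actives have a fitted effect of over 30% in size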
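HEK-293-SNCA-luc cells (1500/well) plated 24 h, then exposed 24 h to a dilution series; GF-AFC added 30 min at 37C, fluorescence 405/540 nm; normalised to medium-only and DMSO wells, Hill fit.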
HEK cytotox: Cytotoxic Profiling in HEK 293 Cell Line of Diverse Libraries Using Quantitative High-Throughput Screening. HEK 293 viability, ATP luminescence (CellTiter-Glo), 48-72 h. Potency, µM (titrated, usually from 115 µM), for the others: at the top dose activity change, negative = cytotoxicity, actives largely listed as inhibitors. 94,000 tested, 6.6% active; also: % is scaled to controls: 0 for no effect and ±100 for the full control effect; nearly all actives have a fitted effect of over 60% in size
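Cytotoxicity was scored by loss of ATP-coupled luminescence (CellTiter-Glo) in HEK 293 cells. Compound treatment ran 48 or 72 hr at 37 degree Celsius, 5% CO2, 95% humidity.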
FLuc SDR -ATP: Firefly luciferase (FLuc-C-HiBiT) SDR gain of signal screen - without ATP; shares compounds with FLuc inh-1; Purified FLuc-C-HiBiT, Nano-Glo HiBiT luminescence, no ATP; Potency, µM (highest dose often 32.7 µM), without a hit: at the top dose activation (signal gain), usual class: activators; 1,300 tested, 7.8% active; AID 1963318, 2024; also: nearly all actives have a fitted effect of over 55% in size
FLuc SDR ATP: Firefly luciferase (FLuc-C-HiBiT) SDR gain of signal screen - plus ATP; shares compounds with FLuc inh-1; purified FLuc-C-HiBiT + ATP, HiBiT complementation luminescence; Potency, µM (titrated, usually from 32.7 µM), for inactives: at the top dose activation (gain of signal), usual class: activators; 1,300 tested, 8.7% active; AID 1963319, 2024;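 also: signal reports ligand binding via conformational change of the enzyme rather than luciferase catalysis; % of control where 0% means no effect; nearly all actives have a fitted effect of over 55% in size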
FLuc inh-2: Firefly luciferase (FLuc-C-HiBiT) enzymatic inhibition screen - Functional assay; shares compounds with FLuc inh-1; purified FLuc-C-HiBiT enzyme, luciferin luminescence; Potency, µM (doses to about 32.7 µM), inactives show at the top dose activity change, negative = inhibition, most hits filed as inhibitors; 1,300 tested, 42% active; AID 1963320, 2024; also: % is scaled to controls: 0 for no effect and ±100 for the full control effect; nearly all actives have a fitted effect of over 70% in size
* = called active by the depositor; i = inactive; ? = inconclusive; nt = not tested or not shown; [ ] = another dose, or the depositor's remark. Unless noted, calls follow the shape of the dose curve; as a rule, active = well fitted curve in the direction sought with a large enough effect; inconclusive = small, poorly fitted or top-dose-only effect, or another doubt; inactive = no such curve, though single readings can be large; an effect the other way counts as inactive or inconclusive. Potency is read from the fitted curve at half-maximal effect.

SMILES	FLuc inh-1	SNCA expr inhib	3T3 cytotox	NPR1 antag	HEK293 viab	HEK cytotox	FLuc SDR -ATP	FLuc SDR ATP	FLuc inh-2
O=C1NC2(CCN(C(=O)c3ccc4c(c3)OCO4)CC2)COc2ccccc21	i	-8%	-3%	17%	-2%	-13%	nt	nt	nt
O=C(Nc1ccccc1F)c1ccc(-c2ccccc2)s1	nt	20%	nt	nt	18%	nt	21%	?	?
COc1ccccc1-c1noc(-c2nc(-c3ccncc3)no2)n1	i	218%	5%	-5%	5%	-2%	nt	nt	nt
Cc1c(CN2CCOc3c(O)cc(-c4nc5ccccc5s4)cc3C2)cnn1C	nt	nt	nt	nt	nt	nt	13%	9%	-5%
CCOc1ccccc1C(=O)Nc1cccc(-c2nc3ccccc3s2)c1	nt	36%	nt	nt	17%	nt	14%	11%	?
COc1ccc(Nc2ccnc(N3CCC(NC(=O)c4ccccn4)CC3)n2)cc1	nt	5%	40µM*	nt	-9%[12.5 µM]	?	nt	nt	nt
Cc1noc(C)c1Cc1ccc(C(=O)N2CCC(c3nc(CCOCC4CC4)no3)C2)o1 (stereo not given)	nt	5%	?	nt	-1%	?	nt	nt	nt
c1ccc(-c2noc(-c3ccc4ccccc4c3)n2)cc1	nt	nt	nt	nt	nt	nt	36%	?	0.7µM*
CC1=C(CO)CC(C(C)C2CCC3C4CC=C5CC(OC6OC(COC7OC(CO)C(O)C(O)C7O)C(O)C(O)C6O)CC(O)C5(C)C4CCC23C)OC1=O (stereo not given)	nt	nt	nt	nt	-23%[23.9 µM]	nt	nt	nt	nt
Cc1nn(-c2ccccc2)c2c1C(C(C)C)N(C1CN(C(=O)C3CC3)C1)C2=O (stereo not given)	nt	nt	-24%	nt	nt	-9%	nt	nt	nt
COc1ccc(-c2noc(CNC(=O)c3ccc(OC)cc3OC)n2)cc1	nt	31%	nt	nt	?	nt	nt	nt	nt
COc1ccc(OCC(=O)Nc2nc(-c3ccc(Br)cc3)ns2)cc1	nt	97%	nt	nt	12%	nt	14%	8%	-14%
Clc1ccc(-n2ncc3c(NC4CCCC4)ncnc32)cc1	nt	-21%	nt	nt	-23%	nt	?	?	1.2µM*
O=C(c1ccc(F)cc1)N1CCCC(C(=O)N2CCC(c3nc4ccncc4[nH]3)CC2)C1 (stereo not given)	nt	-4%	-14%	nt	5%	0%	nt	nt	nt
Cn1nccc1C(=O)NC1CCCN(c2cc(-c3ccc(Cl)cc3)[nH]n2)C1 (stereo not given)	?	28%	?	-8%	-10%	?	nt	nt	nt
O=C(NCc1ccc(F)cc1Cl)C1CCN(C(=O)c2ncn3c2COC(c2ccccc2)C3)CC1 (stereo not given)	13µM*	47%	i	-12%	3%	-2%	13%	?	?
